# Only some compounds are listed: those with a hit (about 5.7% of all), similar ones and a draw of the others.
# KB-3-1 tox – qHTS assay for MDR1-selective chemotherapeutics: Primary screen using the parental adenocarcinoma cell KB-3-1; KB-3-1 viability, CellTiter-Glo ATP luminescence, 72 h; Potency, µM (series often up to 46.1 µM), actives largely listed as cytotoxic; 400,000 tested, 1.4% active; AID 1347075, 2019; note: nearly all actives have a fitted effect of over 60% in size
#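 Here the drug-naive KB-3-1 line serves as comparator for MDR sub-line selectivity; cells received compound titrations, 72 h at 37 °C, then CellTiter-Glo readout.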
# KB-V1 cytotox – qHTS assay for MDR1-selective chemotherapeutics: Primary screen using the drug-selected MDR subline cells KB-V1; 400,000 tested, 3.4% active; Potency, µM (series often up to 46.1 µM), most hits filed as cytotoxic; KB-V1 MDR cells viability, CellTiter-Glo, 72 h; note: nearly all actives have a fitted effect of over 60% in size
#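 Cytotoxicity via CellTiter-Glo luminescence after 72 h compound exposure at 37 degrees C. Cells: drug-selected KB-V1 line, DMEM phenol-red free plus 10% FBS. Compounds tested at multiple concentrations; normalized data fitted to concentration-effect curves.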
# HT1080-NT tox – qHTS for induction of synthetic lethality in tumor cells producing 2HG: qHTS for the HT-1080-NT fibrosarcoma cell line | AID 686970, 2013 | 360,000 tested, 1.6% active | Potency, µM (doses to about 46.1 µM), inactives show at the top dose activity, negative = less viability, actives largely listed as cytotoxic | HT-1080-NT fibrosarcoma viability, CellTiter-Glo ATP luminescence, 48 h;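 note: NT is the 2HG producing partner of a matched IDH1 knockdown line; 0% = DMSO-treated cells and -100% = media-only wells without cells; nearly all actives have a fitted effect of over 55% in size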
#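 HT-1080-NT fibrosarcoma cells (2HG-overproducing), 750 cells/well in RPMI with 5% FBS, dosed after 2 h and incubated 48 h at 37C. CellTiter-Glo luminescence normalized to DMSO and no-cell wells; concentration-response curves fitted and classed.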
# HT1080 IDH1KD tx – qHTS for induction of synthetic lethality in tumor cells producing 2HG: qHTS for the HT-1080-IDH1KD cell line; 360,000 tested, 2% active; HT-1080 IDH1 knockdown viability, ATP luminescence, 48 h; Potency, µM (highest dose often 46.1 µM), for the others: at the highest dose activity, negative = toxicity, actives largely listed as cytotoxic; AID 686971, 2013;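 note: 0% = DMSO wells and -100% = cell-free medium wells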
#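 HT-1080-IDH1KD cells (IDH1 knocked down), 750/well in RPMI with 5% FBS, treated with compound 48 h at 37 degrees C. Viability by CellTiter-Glo luminescence, normalised to DMSO and no-cell wells; concentration-response curves classed.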
# * hit, by the source's call; i = inactive; u = inconclusive; x = no result given. Calls come from the whole dose curve; as a rule, active = well fitted curve in the direction sought with a large enough effect; inconclusive = small, poorly fitted or top-dose-only effect, or another doubt; inactive = no such curve, though single readings can be large; an effect the other way counts as inactive or inconclusive. Unless noted, % is set by controls: 0 for no effect and ±100 for the full control effect; potency is the fitted concentration of half-maximal effect.
SMILES,KB-3-1 tox,KB-V1 cytotox,HT1080-NT tox,HT1080 IDH1KD tx
Nc1nc(NCc2ccc(Cl)cc2Cl)c2[nH]cnc2n1,i,u,x,x
CCn1c(=S)[nH]c2cc(S(=O)(=O)N3CCCCC3)ccc21,i,13µM*,u,-18.9%
CCCCCn1c(CN2CCCCC2C)nc2c1c(=O)n(C)c(=O)n2C (configuration not stated),i,4.61µM*,-2.6%,-6.1%
Cc1ccc(C(C(=O)NC2CCCCC2)N(C(=O)Cc2c[nH]c3ccccc23)c2ccccc2)o1 (configuration not stated),18.4µM*,4.11µM*,u,-24.8%
Cc1ccc(S(=O)(=O)N(C)c2ccc(OCC(=O)Nc3nc4ccccc4s3)cc2)cc1,u,2.91µM*,-4.7%,u
Cc1ccc(-c2[nH]ncc2CNCc2ccccc2)cc1,i,i,x,x
CCc1c(C)c2ccc(OCC(=O)N(C)C)c(C)c2oc1=O,i,10.3µM*,12.2%,1.0%
CCCN(CC(=O)Nc1ccccc1C)C(=O)c1nn(CC)c(=O)c2ccccc12,i,8.2µM*,-2.0%,-3.2%
COc1ccc(OC)c2nc3c(C(=O)NCCN(C)C)cccc3nc12,u,20.6µM*,u,20.6µM*
CC1=CC(=O)c2ccccc2C1=O,i,i,27.4%,4.8%
COc1cc(CNc2ccc(N3CCN(C(C)=O)CC3)cc2)ccc1OCc1ccccc1,u,7.31µM*,-10.9%,-23.7%
O=C(NCc1ccccc1Br)c1ccc2c(c1)nc1n2CCOC1,i,u,x,x
CCc1cccc2c1Sc1ccccc1CC2N1CCNCC1 (configuration not stated),u,13µM*,-17.8%,u
COc1ccc2c(c1)NC(C)(C)C=C2C,i,i,-13.5%,-19.9%
O=C1c2cccc(OCc3ccc(F)cc3)c2CCN1Cc1ccccc1,16.4µM*,u,-22.2%,-18.2%
COc1ccccc1N1CCN(C(=O)c2ccc3[nH]c4c(c3c2)CC(C)CC4)CC1 (configuration not stated),i,20.6µM*,u,u
CCCCN(C(=O)/C=C/c1ccc(OC)cc1)C1CCS(=O)(=O)C1 (configuration not stated),i,u,1.9%,10.5%
N#Cc1nccnc1S(=O)(=O)c1cccs1,i,i,20.6µM*,u
COc1ccccc1-c1cc(NC=O)c2ncc(-c3cccc(C(F)(F)F)c3)n2c1,u,u,-9.0%,-6.3%
CCOC(=O)c1c(NC(=O)C(=O)N/N=C/c2ccccc2O)sc2c1CCCCC2,u,3.66µM*,u,u
N=c1c2c(ncn1Cc1ccco1)Oc1ccc3ccccc3c1C2c1ccccc1 (configuration not stated),u,7.31µM*,16.4µM*,23.1µM*
Cc1ccc2ncc3c(-c4ccccc4)nn(CC(=O)NC4CCCCC4)c3c2c1,i,u,x,x
COc1ccccc1C(CCNCc1ccccc1)c1ccc(OC(C)C)cc1 (configuration not stated),u,i,u,u
CCOc1ccc(OCC)c(NS(=O)(=O)c2c(C)[nH]c(=O)[nH]c2=O)c1,i,i,x,x
CCn1nnc2cc(C(=O)Nc3ccc(Cl)cc3C)ccc21,i,i,x,x
SMILES,KB-3-1 tox,KB-V1 cytotox,HT1080-NT tox,HT1080 IDH1KD tx
COc1cc2ccnc(Cc3cccc(OC)c3OC)c2cc1OC,7.31µM*,2.06µM*,-14.0%,-28.7%
N#C/C(=C\c1ccc(Cl)cc1)c1nc(-c2cc3c(ccc4ccccc43)oc2=O)cs1,i,u,x,x
O=C(CN(Cc1ccccc1F)S(=O)(=O)c1ccc(Cl)cc1)NCCC1=CCCCC1,u,6.51µM*,u,u
Cc1ccc(C(C)C)c(OCC(=O)Nn2c(C)nc3ccccc3c2=O)c1,i,i,-2.9%,-4.8%
CCN(CC)S(=O)(=O)c1ccc2c(c1)N(CC(=O)NCCc1ccc(OC)c(OC)c1)C(=O)CO2,i,i,x,x
Cc1ccc(-c2nn3c(C)nnc3s2)cc1NC(=O)c1ccc(Br)o1,i,i,5.5%,5.4%
N#Cc1cccc2c1-c1ccccc1/C2=N/NC(N)=S,u,u,6.51µM*,20.6µM*
COCCNC(=O)CCN1C(=O)c2cccnc2Oc2ccc(C)cc21,i,i,x,x
CC(C)(C)c1ccc(/C=C2/SC(N3CCCC3)=NC2=O)cc1,i,u,16.4µM*,18.4µM*
CC1(C)CC(=O)C=C(NC2=CC3OC(c4ccccc4)OCC3OC2=O)C1 (configuration not stated),i,i,u,20.6µM*
CCc1ccc2n(-c3ccc(OC)cc3)c([S-])c(C(=O)Nc3cc(C)cc(C)c3)[n+]2c1,i,i,15.4%,4.7%
CCCCOC(=O)c1cccc(NC(=O)c2cc3ccccc3o2)c1,i,i,x,x
COc1ccc(OCC(O)CNCc2ccco2)cc1 (configuration not stated),i,i,6.9%,8.2%
O=C(CCCSc1nc2ccccc2[nH]1)NC(c1ccccc1)c1ccccc1,i,i,-4.3%,-3.6%
CC(=O)c1cccc(NC(=O)c2c(C)nn(-c3ccc(F)cc3)c2-n2cccc2)c1,i,u,x,x
CC1CC(C)(C)N(C(=O)CSc2ccc(-c3ccc(F)cc3)nn2)c2ccccc21 (configuration not stated),i,20.6µM*,u,u
Cc1cccc(N2CCN(C(=O)CCCn3c(=S)[nH]c4cc5c(cc4c3=O)OCO5)CC2)c1C,i,3.66µM*,-9.1%,-4.0%
Cc1ccc(C)c(Nc2nc3nonc3nc2Nc2cccc(C)c2C)c1,20.6µM*,u,x,x
Cc1ccc(NC(=O)CSCC(=O)N(C)Cc2ccc(Cl)c(Cl)c2)cc1,i,18.4µM*,-9.6%,1.5%
C=CCn1c(-c2ccc(OC)cc2)csc1=Nc1c(C)n(C)n(-c2ccccc2)c1=O,16.4µM*,8.2µM*,-18.1%,-14.3%
COCCCNC(=S)N1CCN(c2ccc([N+](=O)[O-])cc2)CC1,u,16.4µM*,9.6%,0.0%
CCOC(=O)/C=c1\s/c(=C\c2ccccc2C)c(=O)n1CC(=O)NCc1ccc2c(c1)OCO2,i,3.26µM*,u,u
Cc1cccc(C(=O)N2CCC(=O)N(C(COCc3cccc(C(F)(F)F)c3)Cc3ccccc3)CC2)c1 (configuration not stated),i,u,u,-27.8%
COC(=O)c1sc2ccccc2c1NC(=O)c1ccc(S(=O)(=O)N2CCCCC2C)cc1 (configuration not stated),i,16.4µM*,-2.5%,-5.1%
O=C(C[n+]1cccc2cccc(O)c21)c1ccc2ccccc2c1,i,i,x,x
CCOc1cc(S(=O)(=O)NCCc2c(C)[nH]c3ccc(C)cc23)ccc1F,i,i,x,x
CC(=O)NC1=C(C#N)C(c2ccccc2)c2c(ccc3ccccc23)O1 (configuration not stated),18.4µM*,6.51µM*,u,14.6µM*

# Source: PubChem
